Consider 40 compounds from PubChem BioAssay (EPA / NIEHS).

The AC50 is the concentration at which the activity in the assay is half-maximal.

The structures appear in SMILES notation. Activity calls are given as the source filed them. The calls were made as follows: active = hit-call score of the fitted dose curve at least 0.9, where 1 is the maximum; inactive = score below 0.9.

Read-out in the assay: Insulin-like growth factor-binding protein 1 (IGFBP1), IGFBP1 (gene 3484)
Kind of assay: LTEA_HepaRG_IGFBP1: Life Technologies and Expression Analysis (LTEA) Assay for Insulin-like growth factor-binding protein 1 (IGFBP1) using HepaRG (AID 2283508). Particulars: mRNA level, 48 h; actives raise or lower the signal. The protocol:
LTEA_HepaRG is a cell based, multiplexed-readout assay that uses HepaRG, a human liver cell line, with measurements taken at 48 hours after chemical dosing on a 96-well plate.LTEA_HepaRG_IGFBP1 is one of 102 assay component(s) measured in the LTEA HepaRG cell culture assay. It is a marker of Cell proliferation, survival, death.Data from the assay component LTEA_HepaRG_IGFBP1 was analyzed into 1 endpoint. This assay endpoint, LTEA_HepaRG_IGFBP1, was analyzed with bidirectional fitting relative to DMSO as the negative control and baseline of activity. Using a type of inducible reporter, measures of mRNA induction for gain or loss-of-signal activity can be used to understand regulation of transcription factor activity. To generalize the intended target to other relatable targets, this assay endpoint is annotated to the transporter intended target family, where the subfamily is hormone carrier protein.
A total of 1060 chemcials from the ToxCast library were tested in eight-point concentration-response experiments. Cell culture and cytotoxicity assays were conducted at Thermo Fisher Scientific's Custom Services facility (Madison, WI). A single lot of human HepaRG cells (Thermo Fisher Scientific, Frederick, MD) was used for the cell culture experiments. 96-well format collagen type I coated plates of human HepaRG cells were prepared using established methods. Briefly, cryopreserved HepaRG cells were thawed, plated at a density of approximately 100,000 cells/well in HepaRG Thaw, Plate, and General Purpose media (HPRG770, Thermo Fisher Scientific), and incubated for 48 hours. 0.5% DMSO was selected as vehicle control to balance the requisite need of DMSO in HepaRG cultures to maintain differentiation (for example, baseline metabolism, proportions of hepatocytes vs. cholangiocytes), while enabling further hepatic receptor pathway activation (for example, PXR and CAR) in response to chemical exposure. 48 hours after plating, the culture medium was replaced with HepaRG Serum-Free Incudtion Media. Cells were exposed to each test chemical in duplicate and maintained in CO2 incubators for another 48 hours. Chemical plates were thawed to room temperature and 200x concentrations of treatment groups were prepared. 8-point conentration-reponse curves were made with the highest exposure at 100 uM, followed by half-log dilutions, all in 0.5% DMSO. Each test plate contained variouse controls, induction positive controls (1mM phenobarbital), cytotoxicity positive controls ([…] aflatoxin B1), vehicle controls (0.5% DMSO), and total lysis controls (0.5% DMSO). Cell morphology images were taken using an Essen IncuCyte FLR automated microscope, with six 96-well plates imaged in about 24 minutes. Images were captured and exported and JPEG files. Spent culture media was transfered to black-well plates for the LDH assay, and remaining media was sorted at -80 C for later use. Cells were treated with RLT buffer and frozen until shipped for gene expression analysis. Total RNA was isolated from the cell suspension in 75 uL of Buffer RLT (Qiagen, Germantown, MD 20874) by Quintiles/Expression Analysis (Durham, NC) using a custom isolation procedure. Total RNA from each plate well was transferred to a preamplification plate. Fluidigm's 96.96 Dynamic ArrayTM (Fluidigm, Amsterdam, the Netherlands) technology was used for gene expression analyses by quantitative reverse transcription polymerase chain reaction (qRT-PCR, performed by Quintiles/Expression Analysis, Durham, NC)89. Standard TaqManTM Assays (Applied Biosystems/ThermoFisher Scientific, Foster City, CA) were used to assess the expression of 93 genes selected based on their selectivity and sensitivity to important hepatic receptors known to be modulated by environmental chemicals; importance in human hepatocyte functionality; and hepatotoxicity. […]
On to `O=Cc1ccccc1C=O`, for which the outcome was inactive.

On to `CC(=O)CC(c1ccccc1)c1c(O)c2ccccc2oc1=O` (stereo not given), for which the call was inactive.

With `CCCCc1nc2cccnc2n1Cc1ccc(-c2ccccc2-c2nnn[nH]2)cc1`, the result was inactive.

For the compound `CC(C)c1cccc(C(C)C)c1`, the call was inactive.

For `Oc1ccccc1O`, the compound was called inactive.

Turning to `CCCCCCCCCCCCCCOS(=O)(=O)O`, the compound was classed as inactive.

In the case of `NC(=Nc1ccccc1)Nc1ccccc1`, the AC50 is 13.2 µM (active).

Consider `C=CCc1ccc(OC)c(OC)c1`, for which the result was inactive.

For `Cc1cc(Cc2ccc(N)c(C)c2)ccc1N`, the outcome was inactive.

As for `CCc1nc(N)nc(N)c1-c1ccc(Cl)cc1`, the AC50 is 57.7 µM (active).

In the case of `O=C1O[C@H]([C@H](O)CO)C(O)=C1O`, the outcome was inactive.

Turning to `N[C@@H](Cc1c[nH]c2ccccc12)C(=O)O`, the compound was classed as inactive.

Regarding `O=C1NC(=O)C(c2ccccc2)(c2ccccc2)N1`, the call was inactive.

For the compound `CC(COCC(C)OC(=O)c1ccccc1)OC(=O)c1ccccc1` (stereo not given), the outcome was inactive.

For `O=C(O)CN(CC(=O)O)CC(=O)O`, the compound was classed as inactive.

For `CCCC(=O)O`, the call was inactive.

For `CCC(C)N(C)C(=O)c1cc2ccccc2c(-c2ccccc2Cl)n1` (stereo not given), the AC50 was 57.6 µM (active).

As to `O=C(O)CC(O)(CC(=O)O)C(=O)O`, the outcome was inactive.

As to `Oc1ccc(O)cc1`, the outcome was inactive.

Regarding `S=c1[nH]c2ccccc2s1`, the compound was called inactive.

As to `CCCCCCCCCCCCCCCCO`, the call was inactive.

Turning to `CCCCC(CC)COP(=O)(OCC(CC)CCCC)OCC(CC)CCCC` (stereo not given), the compound was classed as inactive.

Consider `CN(C)C(=O)NC1(c2ccccc2)CCN(CCC[C@]2(c3ccc(Cl)c(Cl)c3)CCCN(C(=O)c3ccccc3)C2)CC1`, for which the AC50 was 18.2 µM (active).

`C#CC(O)C(CC)CCCC` (stereo not given): the compound was called inactive.

Turning to `COC(=O)CCCC(=O)OC`, the compound was classed as inactive.

Take `CC(N)=O`: the compound was classed as inactive.

With `COC(=O)[C@H]1[C@H]2C[C@@H]3c4[nH]c5cc(OC)ccc5c4CCN3C[C@H]2C[C@@H](OC(=O)c2cc(OC)c(OC)c(OC)c2)[C@@H]1OC`, the AC50 was 47.7 µM (active).

Take `Cc1c(C)c2c(c(C)c1O)CCC(C)(COc1ccc(CC3SC(=O)NC3=O)cc1)O2` (stereo not given): the AC50 is 50 µM (active).

With `CC(=O)O[C@]1(C(C)=O)CC[C@H]2[C@@H]3C=C(Cl)C4=CC(=O)[C@@H]5C[C@@H]5[C@]4(C)[C@H]3CC[C@@]21C`, the AC50 is 50 µM (active).

With `NC1CCCCC1`, the result was inactive.

Consider `CCCCCCCCCC[N+](C)(C)[O-]`, for which the result was inactive.

On to `Cc1ccc(-c2cc(C(F)(F)F)nn2-c2ccc(S(N)(=O)=O)cc2)cc1`, for which the compound was called inactive.

With `CC(=O)O`, the compound was called inactive.

As for `CC(=O)OCC(COC(C)=O)OC(C)=O`, the call was inactive.

For the compound `NC=O`, the compound was classed as inactive.

On to `CC(C)(C)c1ccccc1`, for which the compound was called inactive.

With `O=C(N[C@@H](c1ccccc1)[C@@H]1CCCCN1)c1cccc(C(F)(F)F)c1Cl`, the AC50 was 25.3 µM (active).

As for `CCCC[C@H]1CN(CC2CCOCC2)C(=O)OC12CCN(C1(C)CCN(C(=O)c3c(C)ncnc3C)CC1)CC2`, the compound was called inactive.

Consider `CCCCCCC(CCCCCCCCCCC(=O)OCC(COC(C)=O)OC(C)=O)OC(C)=O` (stereo not given), for which the call was inactive.

As for `O=C(NS(=O)(=O)/C=C/c1cccs1)c1ccc(F)cc1Br`, the compound was called inactive.
